Screening results from PubChem BioAssay.
Only some compounds are listed: those with a hit (about 3.6% of all), similar ones and a draw of the others.
Bead autofluor = counter-screen for toxin protease inhibitors: compound fluorescence; compound autofluorescence counterscreen, microsphere flow cytometry; active compounds read high; fluorescence intensity (concentration not given with the values); 3.1% of 360,000 active; in the data active = fluorescence intensity above about 16000; inconclusive = no clear call, values can overlap the other calls
BoNT A protease = blocks Botulinum neurotoxin A light chain protease; multiplex microsphere protease substrate cleavage, flow cytometry; 0.17% of 360,000 active; inhibition, % at 10 µM; AID 588499
Anthrax LF inh2 = blocks Bacillus anthracis lethal factor protease; multiplex microsphere protease cleavage assay, LF; inhibition, % at 10 µM; P15917; 0.12% of 360,000 active
BoNT F protease = blocks Botulinum neurotoxin F light chain protease | 0.22% of 360,000 active | AID 588497 | Multiplex microsphere protease cleavage assay, flow cytometry | inhibition, % at 10 µM; in the data active = inhibition above about 35%, passing the limit was not always enough; inconclusive = no clear call, values can overlap the other calls
MazEF act = MazEF (E. coli) toxin RNase activation | 0.32% of 350,000 active | FAM/BHQ RNA-DNA oligo cleavage fluorescence, 5 h | P0AE70 | activation, % at 20 µM | AID 504720; in the data active = activation above about 50%
Target sequence (P0AE70 whole entry, looked up): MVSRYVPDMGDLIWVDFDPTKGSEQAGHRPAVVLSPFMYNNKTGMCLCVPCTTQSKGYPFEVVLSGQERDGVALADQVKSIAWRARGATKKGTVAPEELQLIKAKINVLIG
Numbers stand for hits; i = inactive; ? = inconclusive; nt = no result given; + = active, no number. Cut-off read from the data, not from the text of the source, unless noted: active = inhibition above about 30%; inconclusive = no clear call, values can overlap the other calls; inactive = below that.

SMILES	Bead autofluor	BoNT A protease	Anthrax LF inh2	BoNT F protease	MazEF act
C#CCNc1c(C)c(C)nc2ncnn12	24659	i	i	i	i
CC(C)OC(=O)CSc1nnc(Cc2ccccc2)n1C	16479	i	i	i	i
CS(=O)(=O)N(CC(=O)Nc1cc(Cl)ccc1Cl)c1ccccc1	24006	i	i	i	i
CC(C)N(C(=O)Cn1c(SCC(=O)NCc2ccc3c(c2)OCO3)nc2ccccc21)C(C)C	i	i	i	i	i
Clc1ccccc1CN1CCN(c2ccccc2)CC1	i	i	i	i	i
O=C(Nc1ccccc1C(F)(F)F)N1CCN(c2ccc3nnc(-c4ccc(F)cc4)n3n2)CC1	i	i	i	i	i
Cc1ccsc1C(=O)NC(C)c1ccc2c(c1)OCO2 (configuration not stated)	22863	i	i	i	i
COc1cccc(-n2nnc3c(=O)n(Cc4ccc(C)cc4)cnc32)c1	i	i	i	i	i
COc1cc(C)c(CN2CCSCC2)cc1C	i	i	i	i	i
CC(=O)c1cccc(OCc2cc(C(=O)NCc3nc(C)c(C)s3)no2)c1	i	i	i	i	i
CCCOc1ccc(C(=O)NC(C)C(=O)O)cc1 (configuration not stated)	21313	i	i	i	i
Cc1nc(N2CCN(Cc3ccccc3)CC2)nc2c1C(=O)CCC2	i	i	i	i	i
Cc1ccc(NC(=O)c2noc3c2CCCCC3)cc1	22657	i	i	i	i
CC(C)Cn1nc(NC(=O)C(C)(C)C)c2cc3ccccc3nc21	i	i	i	i	i
CC(C)Oc1ccc(C(=O)O)c(C(=O)O)c1	25281	?	i	i	i
CCCc1nc(SCC(N)=O)[nH]c(=O)c1CC	22995	i	i	i	i
OCC[C@@H]1C[C@H](O)[C@@H](O)[C@@]2(OCCc3cc(Cl)ccc32)O1	i	i	i	i	nt
COc1ccc2c(c1)CC1(CN2C)C(=O)NC(=O)N(c2ccc(F)cc2)C1=O (configuration not stated)	22766	i	i	i	i
COc1cc(/C=C2\C(=N)N3N=C(S(C)(=O)=O)SC3=NC2=O)cc(OC)c1OCCOc1ccccc1C	i	i	i	?	i
CC(=O)N1CCCC(C)(C(=O)Nc2cccc(OC(C)C)c2)C1 (configuration not stated)	i	i	i	i	nt
COc1ccc(OC(=O)c2cccc(S(=O)(=O)N3CCCC3)c2)cc1	24453	i	i	i	i
Cc1ncc([N+](=O)[O-])n1CC(=O)Nc1ccc(Br)cc1	i	i	i	i	i
N=c1n(CC(=O)c2ccc([N+](=O)[O-])cc2)c2ccccc2n1Cc1ccccc1	i	i	i	i	329
CC(Oc1ccc2oc(-c3ccccc3)c(C(=O)O)c2c1)C(=O)O (configuration not stated)	16623	i	i	i	i
O=C(CCC1CCCCC1)Nc1ccccc1-c1ccccc1	21102	?	i	i	i
SMILES	Bead autofluor	BoNT A protease	Anthrax LF inh2	BoNT F protease	MazEF act
CCOC(=O)N1CCN(S(=O)(=O)N2CCCC(C(=O)NCc3cccc(OC)c3)C2)CC1 (configuration not stated)	i	i	i	i	i
CCCC1=C(C(=O)OCC)C2(C(=O)Nc3ccc(C)cc32)C(C#N)=C(N)O1 (configuration not stated)	20310	?	i	i	i
CCOc1ccccc1-n1nnnc1SCc1nc2ccccc2s1	17496	i	i	i	i
COc1ccc(CN(CCCN2CCOCC2)C(=O)Nc2ccccc2)cc1OC	22584	?	i	i	i
CC(=O)NC12CC3CC(C1)CC(C(=O)N1CCN(S(=O)(=O)c4ccc(C(C)C)cc4)CC1)(C3)C2	i	i	i	i	i
Cn1nnnc1SCC(=O)Nc1ccccn1	22271	?	i	i	i
Cc1cc(C(C)(C)C)cc(S(=O)(=O)Nc2cccc(C(=O)O)c2)c1C	20337	i	i	i	i
O=C(Cn1nc(-c2ccc(Cl)cc2)ccc1=O)NCC1COCCO1 (configuration not stated)	i	i	i	i	i
Clc1ccc2oc(-c3cccnc3NCc3ccccc3)nc2c1	19024	i	i	i	i
CC1CN(CCCOc2ccccc2[N+](=O)[O-])CC(C)O1 (configuration not stated)	23581	i	i	i	i
CCc1cc(=O)oc2cc(OCC(=O)OC)c(Cl)cc12	22235	?	i	i	i
O=C(CSc1nnnn1C1CC2C=CC1C2)Nc1ccc(C(=O)O)cc1 (configuration not stated)	i	i	i	i	i
O=S(=O)(Nc1ccccc1)c1cccc2nsnc12	i	i	i	?	i
CCc1ccc2nc3c(c(C(=O)O)c2c1)CCC3	22313	i	i	i	i
O=C(COC(=O)/C=C/c1ccccc1Cl)NC(=O)NC1CCCC1	i	i	i	i	i
O=C(O)CSc1ncnc2nc[nH]c12	20292	i	i	i	i
COc1cc(OC)cc(C(=O)N(CN2CCCC2=O)c2ccccc2OC)c1	18589	i	i	i	i
O=C(c1ccc(S(=O)(=O)N2CCOCC2)cc1)N1CCN(c2cccc(Cl)c2)CC1	24247	i	i	i	i
CCOc1cc(N2CCOCC2)c(OCC)cc1NC(=O)c1ccc(OC)c(S(=O)(=O)N2CCOCC2)c1	i	i	i	i	i
C[C@H]1NC(=O)[C@]2(C)[C@@H](c3ccccc3)[C@H]3COc4ccccc4[C@H]3N2C1=O	i	i	i	i	i
CCOc1ccccc1NC(=O)c1ccc(F)c(S(=O)(=O)N2CCC3(CC2)OCCO3)c1	17156	?	i	i	i
CC(=O)Nc1ccc(-c2ccnc3c2CC(C(=O)Nc2cccc(N(C)C)c2)O3)cc1 (configuration not stated)	i	i	i	i	nt
CCc1nnc(NS(=O)(=O)c2ccc(N3C(=O)C4CC=C(Cl)CC4C3=O)cc2)s1 (configuration not stated)	?	i	i	i	i
COc1cc(Br)cc(CN2CCN(C)CC2)c1O	22111	?	i	i	i
CCCCCCCCCCCCCCCC(=O)OC(CC(=O)O)C[N+](C)(C)C (configuration not stated)	i	i	i	i	i
SMILES	Bead autofluor	BoNT A protease	Anthrax LF inh2	BoNT F protease	MazEF act
c1ccc2c(c1)ccc1ccccc12	i	i	i	i	i
CCOC(=O)c1ccc(-c2c(-c3ccccc3OC)sc3ccc(OC)cc23)cc1F	i	i	i	i	i
COc1cc(C(=O)N2CCC(NC(=O)C(Cc3ccc(C)cc3)NC(C)=O)CC2)cc(OC)c1OC (configuration not stated)	22816	i	i	i	i
COc1ccc(N2CCN(C(c3cc4cc(C)ccc4[nH]c3=O)c3nnnn3Cc3ccccc3)CC2)cc1 (configuration not stated)	20480	i	i	i	i
Cc1ccc(-n2c(C3CC3c3ccc(Cl)cc3)n[nH]c2=S)cc1 (configuration not stated)	23745	i	i	i	i
O=C(O)c1ccc(C(=O)O)c(C(=O)c2ccccc2)c1	17146	i	i	i	i
Cc1ccc(Cn2c(N)c(S(=O)(=O)c3cccs3)c3nc4ccccc4nc32)cc1	18251	i	i	i	i
COc1ccccc1N1C(=O)S/C(=C\c2cc(C)n(C)c2C)C1=O	i	i	i	i	+
COc1ccc(N2CCN(C(=O)c3ccc(S(=O)(=O)N4CCOCC4)cc3)CC2)cc1	22765	i	i	i	i
O=C(NCc1ccccn1)c1ccc(Br)s1	17043	i	i	i	i
